# Records with an inconclusive call do not appear. Where a call stands in place of a potency, no number is given. Values without a mark were called inactive. The source made the active and inactive calls. Unless noted, the call rests on the fitted dose curve; in most records, active means well fitted curve in the direction sought with a large enough effect in the repeat runs; inconclusive means weak or mixed curves; inactive means no such curve, though single readings can be large; an effect the other way counts as inactive or inconclusive.
# How the values were obtained:
# [1] = qHTS assay to identify small molecule antagonists of the retinoid-related orphan receptor gamma (ROR-gamma) signaling pathway - cell viability counter screen (AID 1159520); settings: Tet-on RORgamma CHO cells viability, ATP luminescence, 16 h; series mostly up to 92.4 µM; further: nearly all actives have a fitted effect of over 50% in size
# Outline: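 Cytotoxicity was read from cellular ATP (CellTiter-Glo luminescence) after 16 hr at 37 C with 1 uM doxycycline induction. The inducer was added 2 hr after compound transfer to Tet-on ROR gamma CHO cells.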
# [2] = target: Nuclear receptor ROR-gamma (Homo sapiens) (UniProt P51449); test: qHTS assay to identify small molecule antagonists of the retinoid-related orphan receptor gamma (ROR-gamma) signaling pathway (AID 1159521;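 further: CHO cells with doxycycline inducible ROR-gamma driving an RORE luciferase reporter; top concentration of the series differs between compounds; nearly all actives have a fitted effect of over 50% in size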); settings: Tet-on RORgamma CHO cells, RORE-luciferase, 16 h; series mostly up to 92.4 µM
# Outline: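 Screening format: cell-based luciferase reporter in CHO cells with doxycycline-inducible RORγ. Compound pre-exposure lasts 2 h, doxycycline is 1 uM final, induction runs 16 h at 37 C, and ONE-Glo luminescence is read.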
# [3] = qHTS assay to identify small molecule agonists of the AP-1 signaling pathway - cell viability counter screen (AID 1159525; calls by dose curve; further: nearly all actives have a fitted effect of over 55% in size); settings: ME-180 AP-1-bla cells viability, ATP luminescence, 5 h; series mostly up to 76.8 µM
# Outline: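 Luminescent ATP readout (Cell Titer Glo, 30 min RT), normalised to DMSO and tetra n-octyl ammonium bromide controls. Cells were ME-180 AP-1-bla in 0.5% dialyzed FBS Opti-MEM, with a 5 h, 37 °C compound exposure.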
# [4] = target: Retinoic acid receptor RXR-alpha (Homo sapiens) (UniProt P19793); test: qHTS assay to identify small molecule agonists of the RXR signaling pathway (AID 1159527; calls by dose curve; further: nearly all actives have a fitted effect of over 35% in size); settings: HEK293T RXRa-UAS-bla, beta-lactamase ratio, 16 h; series mostly up to 76.8 µM
# Sequence of Retinoic acid receptor RXR-alpha (Homo sapiens) (P19793 whole entry, looked up): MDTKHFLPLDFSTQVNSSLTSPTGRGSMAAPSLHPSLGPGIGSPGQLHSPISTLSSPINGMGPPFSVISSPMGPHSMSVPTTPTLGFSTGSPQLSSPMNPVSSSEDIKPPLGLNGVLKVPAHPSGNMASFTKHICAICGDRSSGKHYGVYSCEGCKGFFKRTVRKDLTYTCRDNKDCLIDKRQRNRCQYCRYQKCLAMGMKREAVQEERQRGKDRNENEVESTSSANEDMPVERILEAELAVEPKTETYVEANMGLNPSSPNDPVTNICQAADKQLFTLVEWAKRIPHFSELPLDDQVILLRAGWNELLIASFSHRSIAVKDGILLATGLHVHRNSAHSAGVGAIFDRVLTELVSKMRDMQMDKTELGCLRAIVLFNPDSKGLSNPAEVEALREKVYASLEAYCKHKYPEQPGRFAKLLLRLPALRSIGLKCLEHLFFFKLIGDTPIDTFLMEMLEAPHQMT
# Outline: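 Fluorescence ratio readout (460 vs 530 nm) from GeneBLAzer RXR-alpha HEK 293T cells after 16 hr compound treatment; cells seeded 5 hr beforehand in low-serum, charcoal-stripped medium.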
# [5] = qHTS assay to identify small molecule agonists of the RXR signaling pathway - cell viability counter screen (AID 1159529); settings: RXR-alpha-bla HEK293T viability, CellTiter-Glo, 16 h; series mostly up to 76.8 µM;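 further: HEK 293T cells carrying an RXR-alpha UAS beta-lactamase reporter; nearly all actives have a fitted effect of over 50% in size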
# Outline: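 Viability read-out for the RXR-alpha agonist qHTS: luminescent CellTiter-Glo signal after 30 min at RT. HEK 293T bla reporter cells, 2% charcoal-stripped FBS, 16 hr compound incubation; tetraoctyl ammonium bromide as cytotoxic control.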
# [6] = qHTS assay to identify small molecule antagonists of the retinoid acid receptor (RAR) signaling pathway - cell viability counter screen (AID 1159551); settings: C3RL4 cells viability, ATP luminescence (CellTiter-Glo), 6 h; series mostly up to 92.4 µM; further: nearly all actives have a fitted effect of over 35% in size
# Outline: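 C3RL4 RARE-luciferase cells, 1,000/well, incubated overnight, then dosed with compound plus 1 uM retinol (final). After 6 hr at 37 C, viability read by CellTiter-Glo ATP luminescence following 30 min at room temperature.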
# [7] = qHTS assay to identify small molecule antagonists of the retinoic acid receptor (RAR) signaling pathway (AID 1159552; further: nearly all actives have a fitted effect of over 50% in size); settings: C3RL4 RARE luciferase reporter, retinol-stimulated, 6 h; series mostly up to 92.4 µM
# Outline: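 Using a RARE-driven luciferase construct in C3RL4 cells, retinol at 1 uM final provided the agonist stimulus while compounds were co-applied. After 6 hours at 37 C, luminescence was recorded to flag inhibitors of retinol signaling.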
# [8] = qHTS assay to identify small molecule agonists of the AP-1 signaling pathway (AID 1159526; calls by dose curve; further: potency means the concentration at half of the fitted maximal effect); settings: ME-180 (cervical carcinoma) AP-1-bla reporter, beta-lactamase FRET ratio, 5 h; series mostly up to 76.8 µM
smiles,measurement,setting,value
CCc1c(C)cc(N)c(CC)c1N,Potency,[1],inactive
same,Potency,[2],inactive
same,Potency,[3],inactive
same,Potency,[4],inactive
same,Potency,[5],inactive
same,Potency,[6],inactive
N#CCCOCCC#N,Potency,[1],inactive
same,Potency,[2],inactive
same,Potency,[3],inactive
same,Potency,[4],inactive
same,Potency,[5],inactive
same,Potency,[6],inactive
same,Potency,[7],inactive
C=Cc1ccc(O)c(OC)c1,Potency,[1],inactive
same,Potency,[2],inactive
same,Potency,[3],inactive
same,Potency,[4],inactive
same,Potency,[5],inactive
same,Potency,[6],inactive
C=CC(=O)OCCOC1C2CCC1C1CC=CC12 (stereo not given),"activity, negative = cytotoxicity",[1],1.32% [at 19 µM]
same,"activity change, negative = inhibition",[2],0.993% [at 19 µM]
same,"viability change, negative = cytotoxic",[3],-20.2% [at 15.8 µM]
same,activation,[8],-3.6% [at 15.8 µM]
same,"activity change, negative = cytotoxicity",[5],-24% [at 15.8 µM]
same,"activity change, negative = cytotoxicity",[6],-0.0183% [at 19 µM]
O=C1c2ccccc2C(=O)c2c(Cl)cccc21,Potency,[1],inactive
same,Potency,[2],inactive
same,Potency,[3],inactive
same,Potency,[8],inactive
same,Potency,[4],inactive
same,Potency,[6],inactive
same,Potency,[7],inactive
C=C[Si](C)(C)Cl,"activity, negative = cytotoxicity",[1],5.94% [at 8.39 µM]
same,"activity change, negative = inhibition",[2],-27.2% [at 8.39 µM]
same,"viability change, negative = cytotoxic",[3],-3.04% [at 6.97 µM]
same,activation,[4],0.333% [at 6.98 µM]
same,"activity, negative = inhibition",[7],83.8% [at 8.39 µM]
ClC(c1ccccc1)(c1ccccc1)c1ccccc1,Potency,[1],inactive
same,Potency,[2],inactive
same,Potency,[3],inactive
same,Potency,[8],inactive
same,Potency,[5],inactive
same,Potency,[6],inactive
same,Potency,[7],inactive
NCc1ccco1,Potency,[1],inactive
same,Potency,[2],inactive
same,Potency,[3],inactive
same,Potency,[4],inactive
same,Potency,[5],inactive
same,Potency,[6],inactive
CC(CC(C)(C)C)CC(C)(C)CC(C)(C)C (stereo not given),Potency,[1],inactive
same,Potency,[2],inactive
same,Potency,[3],inactive
same,Potency,[8],inactive
same,Potency,[5],inactive
same,Potency,[6],inactive
Cc1ccc2sc3cccc(C)c3c2c1,Potency,[1],inactive
same,Potency,[2],inactive
same,Potency,[3],inactive
same,Potency,[8],inactive
same,Potency,[4],inactive
same,Potency,[6],inactive
CN1CCN(C)CC1,Potency,[1],inactive
same,Potency,[2],inactive
same,Potency,[3],inactive
same,Potency,[4],inactive
same,Potency,[5],inactive
same,Potency,[6],inactive
same,Potency,[7],inactive
C/C=C/C(=O)OCC(C)C,Potency,[1],inactive
same,Potency,[2],inactive
same,Potency,[3],inactive
same,Potency,[8],54.9 µM (active)
same,Potency,[5],inactive
same,Potency,[7],inactive

# — PubChem BioAssay (Tox21)
